Measurements: PubChem BioAssay AID449762 (Southern Research Specialized Biocontainment Screening …, 2010)
Among all 330,000 compounds or so, about 1,900 (0.58%) were called active. Not shown: some 4% with an inconclusive outcome. These entries were drawn from the full list. Potency and affinity values are given separately. Unmarked numbers belong to inactive results. Cut-off read from the data, not from the text of the source: inconclusive = inhibition above about 70% without an active follow-up result; inactive = below that.

Assay: M. tuberculosis growth inhibition, HTS (AID 449762);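 note: bacterial growth assessed after seven days of incubation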
Conditions: M. tuberculosis H37Rv growth inhibition, 7H9 media; at 25 µM; hits give high values

Row | SMILES | inhibition
1 | CC(C)(C(=O)O)c1ccc([C@H](O)CCCN2CCC(C(O)(c3ccccc3)c3ccccc3)CC2)cc1 | 6.89%
2 | CC(C)(C(=O)O)c1ccc(C(O)CCCN2CCC(C(O)(c3ccccc3)c3ccccc3)CC2)cc1 (stereo not drawn) | 6.01%
3 | Cc1ccc2cc(CCNC(=O)c3ccc4c(c3)OCO4)c(=O)[nH]c2c1C | -3.26%
4 | Cn1ccc(NC(=O)CCl)n1 | 57.5%
5 | Cn1c(=O)n(C)c2cc(NC(=O)CCl)ccc21 | 64.7%
6 | CSc1ccc(CCNS(=O)(=O)c2c(C)[nH]c(C)c2C(=O)N2CCCCC2)cc1 | -2.39%
7 | Cc1ccc(NC(=O)C2CCC(CNC(=O)[C@@H]3Cc4ccccc4CN3)CC2)c(C)c1 (stereo partly drawn) | 7.99%
8 | Cn1c(O)c(/C=N/N2CCCCC2)c(=O)[nH]c1=O | -3.56%
9 | C=CCSC1=C(C#N)C(c2ccccc2C)CC(=O)N1 (stereo not drawn) | 1.95%
10 | COc1cc2[nH]c(=O)n(C3CCCCC3)c(=O)c2cc1OC | -2.86%
11 | COc1c[nH]n(-c2ccccc2)c(=O)c1=O | 2%
12 | O=C1C=C(c2ccc3ccccc3c2)C[C@@H](c2ccc(Cl)cc2)C1 | 19.3%
13 | COc1ccc([C@H]2CC(=O)C=C(c3ccc4[nH]ccc4c3)C2)cc1OC | 55.7%
14 | O=C(Nc1ccc(F)c(F)c1)C1CCN(S(=O)(=O)c2cccc3nonc23)CC1 | -5.72%
15 | Cn1nc(C(=O)Nc2cc(Cl)ccc2N2CCCC2)c2ccccc2c1=O | 1.5%
16 | Cc1cccnc1NC(=O)COc1ccc2c(c1)CCC2 | 54.8%
17 | CC(=O)Nc1ccc(NC(=O)COc2ccc3c(c2)CCC3)cc1 | 1.68%
18 | O=C(c1ccc2snnc2c1)N1CCCCC1 | -3.95%
19 | CCc1nnc(NC(=O)C2CC(=O)N(c3ccc(C)cc3)C2)s1 (stereo not drawn) | 11.9%
20 | Cc1ccc(N2CC(C(=O)Nc3nccs3)CC2=O)cc1Cl (stereo not drawn) | 10.9%
21 | COC(=O)/C(C#N)=C/c1c(-c2ccccc2)nc2n1CCS2 | -12.2%
22 | CCNc1nc(NC(C)C)nc(NS(=O)(=O)c2ccc(N)cc2)n1 | -9.39%
23 | CC(/C=C/c1ccco1)=N\NC(=O)c1cccnc1 | -3.96%
24 | O=C(N/N=C/C=C/c1ccccc1)c1cccnc1 | -0.94%

Row | SMILES | inhibition
25 | CC(C)(C)N1CSC(=S)N(Cc2ccccc2)C1 | 65%
26 | CC(C)N1CSC(=S)N(Cc2ccccc2)C1 | 64.3%
27 | COCCN1CSC(=S)N(Cc2ccco2)C1 | 66.9%
28 | S=C1NCN(Cc2ccco2)CN1Cc1ccco1 | 7.57%
29 | O=C(CCN1C(=O)c2ccccc2C1=O)Nc1ccc(F)cc1 | -6.8%
30 | CN(C)CCCN(C(=O)c1nc2ccccc2s1)c1nc2ccc(F)cc2s1 | -11.9%
31 | CN(C)CCCN(C(=O)c1cc(-c2cccs2)nc2ccccc12)c1nc2c(F)cccc2s1 | 49.4%
32 | C[C@H](CO)N1C[C@H](C)[C@@H](CN(C)C(=O)NC2CCCCC2)Oc2ccc(NC(=O)Cn3cnnn3)cc2C1=O | 4.07%
33 | Cc1c(C)c(C)c(CN2CCCC2)c(C)c1C | 2.65%
34 | CNC(=O)c1ccc(NC(=O)CCc2c(C)noc2C)cc1 | -12.4%
35 | CC[C@@]12C(=O)N(c3cccc(F)c3)C(=O)N1[C@H](c1ccc(F)cc1)[C@@H]1C(=O)N(C3CCCCC3)C(=O)[C@@H]12 | 0.17%
36 | CC(=O)Nc1ccc(N2C(C(C)=O)=NN(c3ccccc3)C2c2cccs2)cc1 (stereo not drawn) | 1.3%
37 | CC(=O)C1=NN(c2ccccc2)C(c2cccs2)N1c1ccccc1 (stereo not drawn) | -3.16%
38 | CC(=O)OCC1=C(C(=O)O)N2C(=O)C(NC(=O)C(C)Cn3cc(Cl)cn3)C2SC1 (stereo not drawn) | -1.4%
39 | CCCSc1nsc(SCCC)c1C#N | -0.55%
40 | CN(Cc1ccccc1)C(=O)Cn1c(=O)oc2cc(S(=O)(=O)N3CCCC3)ccc21 | -1.71%
41 | COc1cc(C2C(C(=O)C(C)(C)C)=C(O)C(=O)N2Cc2ccccc2)ccc1O (stereo not drawn) | 1.41%
42 | Cc1ccc(NC(=O)c2oc3ccc(S(=O)(=O)N4CCOCC4)cc3c2C)cc1C | -7.43%
43 | COc1cccc(NC(=O)c2oc3ccc(S(=O)(=O)N4CCOCC4)cc3c2C)c1 | 58%
44 | O=C(O/N=C1/CCCc2occc21)c1ccccc1 | 6.31%
45 | CCCn1c(S(=O)(=O)O)nc2ccccc21 | 5.54%
46 | COc1cc2c(cc1OC)C(C)N(S(=O)(=O)c1cccs1)CC2 (stereo not drawn) | -12.1%
47 | O=C(NC1CCCC1)C(c1ccncc1)N(CCCN1CCOCC1)C(=O)c1ccc(-c2ccccc2)[nH]1 (stereo not drawn) | 3.89%
48 | O=C(NC1CCCCC1)C(c1ccc(F)cc1)N(CCN1CCOCC1)C(=O)c1ccc(-c2ccccc2)[nH]1 (stereo not drawn) | 42.3%

Row | SMILES | inhibition
49 | CCC(COC(=O)Nc1ccccc1)NC(=O)OC(C)C (stereo not drawn) | -6.07%
50 | COc1cccc(Cn2cnc3c(NS(=O)(=O)c4cc(Cl)ccc4Cl)c(C)c(C)cc32)c1 | 0.44%
51 | Oc1ccc(Nc2nc(-c3ccc(O)cc3)cs2)cc1 | 4.52%
52 | NS(=O)(=O)c1ccc(Nc2nc(-c3ccc4ccccc4c3)cs2)cc1 | 1.78%
53 | CSc1ccccc1NC(=O)Cn1nnc(-c2ccc(S(C)(=O)=O)cc2)n1 | -2.14%
54 | NC(=O)C1CCN(Cc2nc(-c3ccccc3)no2)CC1 | -14.2%
55 | O=c1c2ccccc2cnn1Cc1n[nH]c(=S)n1-c1ccc(F)cc1 | 4.78%
56 | CCOC(=O)N/N=C\c1ccc([N+](=O)[O-])o1 | -1.58%
57 | CCOC(=O)N/N=C(\C)c1ccc(C)o1 | -1.85%
58 | CC(C)NC(=O)N(O)C1N(Cc2ccc3c(c2)OCO3)C(=S)SC1(C)C (stereo not drawn) | 3.94%
59 | CCCc1cc(C(=O)OC)c(NC(=O)CCCC(=O)O)s1 | 0.02%
60 | Cc1nn(CC(=O)NCCCc2ccccc2)c(=O)c2cc3occc3n12 | 3.16%
61 | COc1cccc(NC(=O)CN(C)C(=O)CNC(=O)c2ccc(Oc3ccccc3)cc2)c1 | 7.98%
62 | Cc1c(Cl)cccc1NC(=S)N1CCN(C(=O)c2ccco2)CC1 | -0.43%
63 | Cc1ccc(N2C(=O)C(CN(C)C)C2c2ccccc2)cc1 (stereo not drawn) | -6.05%
64 | COc1ccc(N2C(=O)C(F)(F)C2c2ccc(C)cc2)cc1OC (stereo not drawn) | 60.7%
65 | CC1=NN(C(=O)c2c(Br)c(C)nn2C)C(O)(C(F)(F)F)C1 (stereo not drawn) | 0.52%
66 | C#CCSc1nc2ccccc2n1C(=O)c1ccc(S(=O)(=O)N2CCCCC2)cc1 | -2.86%
67 | COC(=O)C1=C(c2ccc(S(C)(=O)=O)cc2)C[C@@H]2CC[C@H]1N2C(=O)N1CCCCC1 | 3.7%
68 | Cc1c(Cl)cccc1NC(=O)NCc1ccccn1 | -11.4%
69 | Cc1c(C(=O)NCc2ccccn2)oc2c(Cl)cccc12 | -3.71%
70 | CCC1CCCCN1CCCNC(=O)Cn1nc(C)n2nc(-c3ccccc3)cc2c1=O (stereo not drawn) | 1.58%
71 | CCSc1nnc(CCNS(=O)(=O)c2ccc(C(C)=O)cc2)n1C | 0.26%
72 | S=C(Nc1cc(Cl)cc(Cl)c1)N1CCCC1 | 0.04%

Row | SMILES | inhibition
73 | Cc1cc2c(ncn2Cc2ccccc2)c(N)c1C | 2.7%
74 | CCCn1cnc2c(N)c(C)c(C)cc21 | -11.4%
75 | O=C(NNC(=O)C1CCN(c2ncccn2)CC1)c1ccc(F)cc1 | 0.94%
76 | CC(=O)OC1N=C(c2ccccc2Cl)c2cc(Br)ccc2N(C)C1=O (stereo not drawn) | -6.48%
77 | N#C/C(=C/c1ccc(N2CCCCC2)o1)C(=O)NCCc1c[nH]c2ccccc12 | -3.85%
78 | N#C/C(=C/c1ccc(Br)s1)C(=O)NCCc1c[nH]c2ccccc12 | 3.76%
79 | CCN1CCc2nc(NC(=O)Cc3ccc4c(c3)OCCO4)sc2C1 | -17.6%
80 | CC(C)NC(=O)CCCN1C(=O)c2ccccc2Sc2ncccc21 | 1.48%
81 | O=C(O)c1cc(-c2ccncc2)nc2ccc(S(=O)(=O)N3CCOCC3)cc12 | 3.61%
82 | O=C(Nc1ccc(N2CCCC2)c(Cl)c1)c1cccs1 | 7.74%
83 | O=C(NC(=S)Nc1ccc(N2CCOCC2)c(Cl)c1)c1cccs1 | 3.13%
84 | COc1ccc2c(c1)C(=O)N1[C@H]3c4cc(OC)ccc4OC[C@@H]3[C@H](c3ccccc3)[C@]1(C)C(=O)N2 | 1.44%
85 | COc1ccc2c(c1)[C@H]1[C@H](CO2)[C@H](c2ccccc2)[C@]2(C)C(=O)Nc3ccc(C)cc3C(=O)N12 | 1.01%
86 | O=c1c2cccc3c2c(nn1-c1ccccc1)-c1ccccc1-3 | -2.02%
87 | COc1cccc(NC(=O)CN(C)C(=O)c2c(C)nn(CC(C)C)c2Cl)c1 | -7.79%
88 | O=C(COc1ccccc1)OCc1csc(Nc2ccccc2)n1 | 11.3%
89 | O=C(COc1ccc(Cl)cc1)OCc1csc(Nc2ccccc2)n1 | 4.58%
90 | CC1CCCC(NC(=O)COC(=O)c2ccc(Br)o2)C1C (stereo not drawn) | 10.4%
91 | COCCN(C(=O)c1cc(-c2ccncc2)nc2ccccc12)c1c(N)n(CC(C)C)c(=O)[nH]c1=O | -4.69%
92 | C=C(C)C1Cc2c(C)nn(-c3cccc4ccccc34)c2C1 (stereo not drawn) | 40.9%
93 | C=C(C)C1Cc2c(C)nn(-c3ccccc3)c2C1 (stereo not drawn) | 5.29%
